According to the supplement of paper PMC6279402:
± gives the standard deviation of the averaged measurements.

system: A549; test: relative viability (normalised to negative control = 1, bortezomib = 0) (fraction); higher = less cytotoxic; conditions: inflammatory serum-free RHB-A with cytokines + LPS; 5 d + 24 h CellTiter-Blue; compound 300 nM; GSK126 pretreatment: none (vehicle)

SMILES | relative viability
NC1(Cc2ccc(Cl)cc2)CCN(c2ncnc3[nH]ccc23)CC1 | 0.875 ± 0.023
CC(=O)O[C@]1(C(C)=O)CC[C@H]2[C@@H]3C=C(C)C4=CC(=O)CC[C@]4(C)[C@H]3CC[C@@]21C [Megestrol acetate] | 1.55 ± 0.085
Nc1nccc(Oc2ccc(NC(=O)c3c[nH]cc(-c4ccc(F)cc4)c3=O)cc2F)c1Cl | 1.12 ± 0.18
COc1cc(OC)c(/C=C/S(=O)(=O)Cc2ccc(OC)c(NCC(=O)O)c2)c(OC)c1 | 0.245 ± 0.035
O=C(c1ccc(/C=C/c2n[nH]c3ccccc23)cc1)N1CCNCC1 | 1.04 ± 0.091
Cc1cn(-c2cc(NC(=O)c3ccc(C)c(Nc4nccc(-c5cccnc5)n4)c3)cc(C(F)(F)F)c2)cn1 [Nilotinib] | 1.07 ± 0.069
CC1(COc2ccc3c(c2)ncn3-c2ccc3cccc(N4CCC(N)CC4)c3n2)COC1 | 1.34 ± 0.12
Cc1[nH]c(/C=C2\C(=O)Nc3ccccc32)c(C)c1CCC(=O)O | 0.772 ± 0.029
COc1cc2nccc(Oc3ccc(NC(=O)Nc4ccc(F)cc4F)c(F)c3)c2cc1OC | 1.01 ± 0.075
